Results published in PubChem BioAssay (NCI).
About 79,000 compounds went through this panel and 15% of them were active in at least one assay; those are over-represented in the sample as a whole. Active and inactive are the calls of the source. Cut-off read from the data, not from the text of the source: active = growth inhibition above about 70%; inactive = the rest.

Assay: NCI Yeast Anticancer Drug Screen. Data for the sgs1 strain (AID 173);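 note: 0% = growth of vehicle-only control cultures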
Conditions: S. cerevisiae sgs1 mutant, stronger effect = higher value
Method: Growth inhibition of yeast strains with defined genetic alterations is measured as a screen for potential anti-cancer activity. Selected strains with alterations in DNA damage repair or cell cycle control were exposed to compounds and growth inhibition was measured relative to vehicle treated controls. The strain used in this assay is sgs1

Measured: growth inhibition

CCCC(=O)Oc1ccc(/C=N/NC(N)=S)nc1
inactive: at 1.2 µM -10% | at 3.7 µM -5% | at 11.0 µM -2% | at 33.0 µM -9% | at 100.0 µM -1%

Cc1cc(N(CCOS(C)(=O)=O)CCOS(C)(=O)=O)ccc1C=Nc1ccc(-c2nc(Cc3ccccc3)sc2C)cc1
inactive: at 1.2 µM 3% | at 3.7 µM 15% | at 11.0 µM 66%
active: at 33.0 µM 94% | at 100.0 µM 98%

CCc1nc2ccc(NCCN(C)C)c3c(=O)c4ccccc4n1c23
inactive: at 1.2 µM 18% | at 3.7 µM 15% | at 11.0 µM 28% | at 33.0 µM 22% | at 100.0 µM 54%

Cn1c(-c2ccc(/C=N\N3CCN(/N=C/c4ccc(-c5c[n+]6ccccc6n5C)cc4)CC3)cc2)c[n+]2ccccc12
inactive: at 1.2 µM -20% | at 3.7 µM -33% | at 11.0 µM -17% | at 33.0 µM 65%
active: at 100.0 µM 90%

CCc1c(Cl)c(C)cc(O)c1Cl
inactive: at 1.2 µM -4% | at 3.7 µM -4% | at 11.0 µM 5% | at 33.0 µM 33%
active: at 100.0 µM 91%

COC1CCC(O)C(/C=C/[N+](=O)[O-])C1 (stereo not given)
active: at 11.0 µM 99% | at 33.0 µM 99% | at 100.0 µM 98%
inactive: at 1.2 µM 13% | at 3.7 µM 68%

COc1ccc(C2C3=C(COC3=O)OC(C)(C)Oc3cc4c(cc32)OCO4)cc1OC (stereo not given)
inactive: at 1.2 µM 37% | at 3.7 µM 23% | at 11.0 µM 27% | at 33.0 µM 61%
active: at 100.0 µM 94%

c1ccc(CCN2CCc3ccccc3C2)cc1
inactive: at 1.2 µM -1% | at 3.7 µM 0% | at 11.0 µM 6% | at 33.0 µM 18% | at 100.0 µM 17%
